In PubChem BioAssay AID1481 (The Scripps Research Institute Molecular Screening Center, 2009) one finds inhibition data, which are given here for 28 compounds.

Out of some 220,000 compounds screened, about 920 (0.42%) were called active. The sample as a whole holds a higher share of actives than the screen did. Unmarked numbers belong to inactive results. No stated cut-off is given here; in the data, active means inhibition above about 15%; inactive means the rest.

This assay deals with Transitional endoplasmic reticulum ATPase (Homo sapiens) (UniProt P55072). Description: inhibitors of human p97 ATPase, primary screen, biochemical (AID 1481).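 Further: 0% = DMSO vehicle and 100% = wells lacking enzyme.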 Conditions: recombinant p97 ATPase, Kinase-Glo ATP luminescence, 3 h; at 8 µM; hits give high values. On the technique in general: In Kinase-Glo more light means more ATP remaining.
Chain of Transitional endoplasmic reticulum ATPase (Homo sapiens) (P55072 whole entry, looked up): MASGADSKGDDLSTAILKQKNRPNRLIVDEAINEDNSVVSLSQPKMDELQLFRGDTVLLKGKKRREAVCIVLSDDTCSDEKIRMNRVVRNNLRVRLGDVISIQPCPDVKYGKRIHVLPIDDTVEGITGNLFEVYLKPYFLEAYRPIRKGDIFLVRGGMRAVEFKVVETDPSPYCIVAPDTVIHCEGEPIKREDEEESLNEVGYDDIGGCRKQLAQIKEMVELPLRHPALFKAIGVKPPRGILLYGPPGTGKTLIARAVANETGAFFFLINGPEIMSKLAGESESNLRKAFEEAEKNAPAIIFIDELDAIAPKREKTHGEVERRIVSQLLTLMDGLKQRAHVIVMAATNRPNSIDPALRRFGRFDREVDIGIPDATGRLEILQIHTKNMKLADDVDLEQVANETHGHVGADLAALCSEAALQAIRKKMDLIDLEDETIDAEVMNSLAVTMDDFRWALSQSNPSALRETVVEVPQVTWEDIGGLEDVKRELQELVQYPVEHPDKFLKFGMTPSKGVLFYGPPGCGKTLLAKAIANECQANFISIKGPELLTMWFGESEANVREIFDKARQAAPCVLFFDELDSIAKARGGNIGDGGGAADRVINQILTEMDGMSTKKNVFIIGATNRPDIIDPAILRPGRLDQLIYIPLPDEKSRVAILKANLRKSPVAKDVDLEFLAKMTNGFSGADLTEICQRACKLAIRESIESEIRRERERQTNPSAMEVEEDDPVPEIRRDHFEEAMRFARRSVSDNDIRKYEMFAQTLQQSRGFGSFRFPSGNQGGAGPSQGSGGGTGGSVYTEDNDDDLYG
As for `COc1ccc(-c2cc(-c3ccc(N)cc3)nc(N)c2C#N)cc1OC`, the inhibition (commonly the change of the read-out against control, counted positive when it falls) was 18.6% (active).
The value for `OCCNc1nc2ccccc2n1-c1ncnc2sc3c(c12)CCC3` was -5.39%.
The value for `CC1(C)CC(N2CCN(C(c3ccccc3)c3ccccc3)CC2)=CC(=[N+]2CCCCC2)C1` was -4.13%; that for `CN(C)c1ccc(NC(=O)CSc2n[nH]c(-c3ccco3)n2)cc1` was -3.13%; that for `CC(C)Sc1nnc([C@H](Cc2ccccc2)NC(=O)OC(C)(C)C)o1` was -6.35%.
Take `C=CCc1cccc2cc(C(=O)NC3CCCC3)c(=O)oc12`: the inhibition is 1.22%.
In the case of `COc1ccc(N2CCC(CNC(=S)Nc3c(C)cccc3C)C2)cc1` (stereo not drawn) it was 1.49%; in that of `COc1ccccc1N1CC(O)=C(c2nc3ccccc3s2)C1=N`, 6.21%.
In the case of `O=C(/C=C/c1ccc(Cl)c([N+](=O)[O-])c1)c1ccc(O)cc1` it was 19.3% (active).
In the case of `CC(NCc1ccccc1OC1CCCC1)c1ccccc1` (stereo not drawn) it was 2.88%; in that of `Cc1ccccc1Nc1c(-c2ccccc2)nc2ncccn12`, 4.55%; in that of `C=CCOc1c(Br)cc(/C=N\n2nnnc2N)cc1OC`, -2.19%.
In the case of `CC(=O)Nc1nc2c(s1)C(=O)NCC(C)(C)C2`, the inhibition was 0.86%.
As to `CCC(C)CN1CCC(CO)(Cc2ccccc2Cl)CC1` (stereo not drawn), the inhibition was -5.42%.
In the case of `O=C1N=C(N2CCc3ccccc3C2)S/C1=C\c1ccc(O)cc1` it was 0.81%.
In the case of `O=C(CCc1ccccc1)Nc1nn[nH]n1` it was -3.71%; in that of `O=[N+]([O-])c1cc(Cl)cc(/C=N/NC(=S)Nc2cc(S(=O)(=O)N3CCOCC3)ccc2Cl)c1O`, 14.6% (active); in that of `COc1cc(S(=O)(=O)N2CCOCC2)ccc1NC(=O)COc1ccc(N(C)S(=O)(=O)c2ccc(C)cc2)cc1`, 10.4%.
For `CCOC(=O)N1CCC(c2cc(=O)n(-c3ccccc3)[nH]2)CC1`, the inhibition is 23% (active).
In the case of `CCOC(=O)N1CCC(NC(=O)COc2cc(=O)n(C)c3ccccc23)CC1` it was -0.15%.
In the case of `Cc1ccc(C(O)P(=O)(OC(C)C)c2ccc(N(C)C)cc2)cc1` (stereo not drawn) it was 0.27%.
As for `CC(=O)N1CCc2cc(Br)cc(S(=O)(=O)CCC(=O)Nc3c(C)n(C)n(-c4ccccc4)c3=O)c21`, the inhibition was 16.1% (active).
The value for `Cn1c(N)cc(-c2ccc(F)cc2)c(C#N)c1=O` was -2.35%; that for `Cc1cc(C(=O)NNC(=O)c2cccc(S(=O)(=O)N3CCOCC3)c2)c2ccccc2n1` was -3.18%.
The value for `CCN(CC)CCNC(=O)CCCCCn1c(=O)[nH]c2cc(C(=O)OC)ccc2c1=O` was 15% (active).
In the case of `COc1ccc([N+](=O)[O-])cc1N(CC(O)CN(CC(C)C)CC(C)C)S(=O)(=O)c1ccc(C)cc1` (stereo not drawn) it was -15%.
Turning to `O=C(/C=C/c1ccc(Cl)c([N+](=O)[O-])c1)c1cccnc1`, the inhibition was -0.11%.
In the case of `CCOc1c(CNCc2ccc(C(=O)O)cc2)cccc1OC` it was 3.61%.
